Assay outcomes (PubChem BioAssay)
TRPV1 agonist = activates the human vanilloid receptor TRPV1 | TRPV1-expressing cells, Fluo-8 calcium influx, agonist mode | Q8NER1 | activation, % at 8.33 µM | 320,000 compounds, 0.19% hits; in the data active means activation above about 80%; inconclusive means between about 30% and that limit
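Fluo-8 calcium influx in TRPV1-expressing cells, kinetic read (ex 480/em 520 nm). Compound added and read 3 min for agonist activity, followed by capsaicin at EC20 final and 2 min further read for enhancement.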
ELG1 repair inh = ELG1-dependent DNA repair inhibition | HEK293T ELG1-luciferase reporter, luminescence, 16 h; DNA damage induced by 5-fluorouridine | Potency, µM (titrated, usually from 46.1 µM), most hits filed as inhibitors | 330,000 compounds, 2.3% hits; further: nearly all actives have a fitted effect of over 55% in size
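HEK293T cells expressing luciferase-tagged ELG1 (2,000/well) received 5-Fluorouridine plus compound or DMSO for 16 hr at 37 °C. Luciferase was read by ONE-Glo luminescence after 30 min at room temperature.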
FUS suppressor = FUS proteinopathy suppression in yeast. Potency, µM (series often up to 76.6 µM), usual class: activators. 390,000 compounds, 0.24% hits. S. cerevisiae FUS-expressing, growth rescue, OD600, 24 h; further: nearly all actives have a fitted effect of over 55% in size
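Cultures pregrown in 2.5% raffinose medium are shifted to minimal medium containing 2% galactose to express toxic FUS. Compounds are tested at several concentrations. After 24hr at 30C, growth is quantified at 600 nm absorbance.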
Giardia killer = Giardia lamblia killing; 340,000 compounds, 0.15% hits; Giardia lamblia trophozoite viability; activity change, % at 7.66 µM, hits read low; in the data active means activity change below about -80%; inconclusive means between about -30% and that limit;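 further: parasites exposed to compound for two days anaerobically before the ATP read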
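Luminescence from cellular ATP indicates surviving trophozoites (100 cells/well) following 48 hrs anaerobic compound treatment at 37 deg C; signal develops 15-30 min at room temperature.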
TRPV1 PAM = potentiators of human vanilloid receptor 1 (TRPV1); TRPV1-expressing cells, Fluo-8 calcium influx, capsaicin EC20 potentiation; potentiation, % at 8.33 µM; 320,000 compounds, 0.02% hits; AID 540277; in the data active means potentiation above about 80%; inconclusive means between about 30% and that limit
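Fluo-8 calcium influx in TRPV1-expressing cells, kinetic read (ex 480/em 520 nm). Compound added and read 3 min for agonist activity, followed by capsaicin at EC20 final and 2 min further read for enhancement.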
ELG1 FLuc counter = luciferase inhibition in cell-free luciferin readout for ELG1 hits. shares compounds with ELG1 repair inh. cell-free firefly luciferase luminescence counter-screen, ViewLux. Potency, µM (highest dose often 46.1 µM), hits mostly inhibitors. 350 compounds, 3% hits. AID 624247
ELG1-Luc inh = confirmation of human ELG1-dependent DNA repair inhibitors. shares compounds with ELG1 repair inh. HEK293T ELG1-luciferase levels, luminescence; cells co-treated with 5-fluorouridine. Potency, µM (series often up to 46.1 µM), most hits filed as inhibitors. 670 compounds, 68% hits. AID 624248; further: nearly all actives have a fitted effect of over 55% in size
Target sequence (Q96QE3 whole entry, looked up): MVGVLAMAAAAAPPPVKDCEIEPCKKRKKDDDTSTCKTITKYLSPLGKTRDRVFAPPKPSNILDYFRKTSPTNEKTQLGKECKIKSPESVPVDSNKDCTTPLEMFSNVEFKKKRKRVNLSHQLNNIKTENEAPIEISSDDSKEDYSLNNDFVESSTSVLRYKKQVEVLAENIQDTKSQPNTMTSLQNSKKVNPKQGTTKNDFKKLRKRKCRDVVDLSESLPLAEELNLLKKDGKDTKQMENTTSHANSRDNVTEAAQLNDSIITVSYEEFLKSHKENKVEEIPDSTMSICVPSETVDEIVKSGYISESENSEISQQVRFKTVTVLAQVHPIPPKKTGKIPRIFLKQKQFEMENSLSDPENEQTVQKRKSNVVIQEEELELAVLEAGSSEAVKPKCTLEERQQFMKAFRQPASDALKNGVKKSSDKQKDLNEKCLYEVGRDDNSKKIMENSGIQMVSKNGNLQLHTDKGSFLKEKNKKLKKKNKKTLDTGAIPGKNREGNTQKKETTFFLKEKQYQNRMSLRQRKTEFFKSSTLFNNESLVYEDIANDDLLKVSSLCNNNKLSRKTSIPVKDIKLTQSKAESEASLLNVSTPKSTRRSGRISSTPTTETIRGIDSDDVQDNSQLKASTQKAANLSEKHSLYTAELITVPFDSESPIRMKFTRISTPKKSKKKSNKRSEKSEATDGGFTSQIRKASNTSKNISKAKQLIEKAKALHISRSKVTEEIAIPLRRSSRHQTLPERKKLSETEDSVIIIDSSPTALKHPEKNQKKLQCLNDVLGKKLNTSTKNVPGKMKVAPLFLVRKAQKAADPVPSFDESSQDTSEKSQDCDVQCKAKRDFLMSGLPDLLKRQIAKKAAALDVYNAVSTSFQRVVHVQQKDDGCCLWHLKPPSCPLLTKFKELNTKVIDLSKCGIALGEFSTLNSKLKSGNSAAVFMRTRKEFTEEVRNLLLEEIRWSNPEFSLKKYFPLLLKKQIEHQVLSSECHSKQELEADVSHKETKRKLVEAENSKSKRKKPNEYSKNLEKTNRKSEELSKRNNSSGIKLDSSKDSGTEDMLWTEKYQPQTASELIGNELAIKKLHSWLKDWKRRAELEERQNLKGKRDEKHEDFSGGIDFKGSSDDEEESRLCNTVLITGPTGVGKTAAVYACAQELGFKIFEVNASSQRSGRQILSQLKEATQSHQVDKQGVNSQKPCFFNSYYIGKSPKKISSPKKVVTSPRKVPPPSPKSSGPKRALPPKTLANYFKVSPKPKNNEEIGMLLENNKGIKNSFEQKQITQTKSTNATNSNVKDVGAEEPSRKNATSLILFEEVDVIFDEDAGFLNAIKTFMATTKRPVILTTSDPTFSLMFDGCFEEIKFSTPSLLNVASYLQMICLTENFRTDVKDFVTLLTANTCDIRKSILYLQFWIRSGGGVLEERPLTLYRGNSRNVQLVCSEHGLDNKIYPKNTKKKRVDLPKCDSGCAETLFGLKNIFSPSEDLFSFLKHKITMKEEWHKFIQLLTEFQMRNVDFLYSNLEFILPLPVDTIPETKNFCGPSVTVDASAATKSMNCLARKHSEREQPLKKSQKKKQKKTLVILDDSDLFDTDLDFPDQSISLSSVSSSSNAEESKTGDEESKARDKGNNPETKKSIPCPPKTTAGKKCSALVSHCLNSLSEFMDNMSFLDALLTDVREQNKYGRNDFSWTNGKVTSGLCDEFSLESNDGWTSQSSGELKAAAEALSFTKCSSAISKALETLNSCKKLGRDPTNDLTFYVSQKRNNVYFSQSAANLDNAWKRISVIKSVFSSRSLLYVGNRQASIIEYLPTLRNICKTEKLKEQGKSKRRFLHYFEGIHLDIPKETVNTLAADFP
ELG1 MMS Luc = MMS-stimulated human ELG1 repair inhibition, confirmed. HEK293T luciferase-tagged ELG1 level, MMS stimulated. AID 624249. 670 compounds, 53% hits. Potency, µM (highest dose often 46.1 µM), actives largely listed as inhibitors. shares compounds with ELG1 repair inh; further: nearly all actives have a fitted effect of over 60% in size
ELG1 5FU viab = confirmation of ELG1 repair inhibitors: viability with 5FU. cell viability with 5-FU, ELG1-dependent repair. 670 tested, under 10 active. AID 624250. Potency, µM (series often up to 46.1 µM), most hits filed as cytotoxic. shares compounds with ELG1 repair inh;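 further: ELG1-luc HEK293T cells cotreated with 5-fluorouridine at 10 µM final; viability measured 16 h after compound addition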
ELG1 MMS viab = confirmation of ELG1 repair inhibitors: viability with MMS; 670 compounds, 33% hits; Potency, µM (highest dose often 46.1 µM), usual class: cytotoxic; shares compounds with ELG1 repair inh; Cell viability with MMS, ELG1-dependent DNA repair;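 further: ELG1-luc HEK293T cells co-treated with 10 µM MMS; viability read 16 h after compound addition; nearly all actives have a fitted effect of over 60% in size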
ELG1 unstim viab = counter-screen for ELG1 repair inhibitors: unstimulated cell viability; 900 compounds, 8% hits; shares compounds with ELG1 repair inh; Potency, µM (series often up to 45.9 µM), usual class: cytotoxic; cell viability counter-screen, unstimulated, luminescence; AID 624252;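 further: compound exposure lasted 16 hours before reading; nearly all actives have a fitted effect of over 55% in size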
FLuc enzyme = firefly luciferase inhibition counter-screen | purified firefly luciferase, luminescence counter-screen | shares compounds with ELG1 repair inh | 350 compounds, 10% hits | AID 624253 | Potency, µM (top dose mostly 57.5 µM), actives largely listed as inhibitors
Numbers stand for hits; 0 = inactive; ? = inconclusive; - = not tested or not shown. The list is not random: actives were taken first. Their share in the collection is about 2.3%. Unless noted, the call rests on the fitted dose curve; in most records, active means well fitted curve in the direction sought with a large enough effect; inconclusive means small, poorly fitted or top-dose-only effect, or another doubt; inactive means no such curve, though single readings can be large; an effect the other way counts as inactive or inconclusive.

SMILES	TRPV1 agonist	ELG1 repair inh	FUS suppressor	Giardia killer	TRPV1 PAM	ELG1-Luc inh	ELG1 MMS Luc	ELG1 5FU viab	ELG1 MMS viab	ELG1 unstim viab	others
COCCCNc1nc(N)c([N+](=O)[O-])c(Nc2ccccc2OC)n1	0	?	0	0	0	-	-	-	-	-
COc1ccc(NC(=O)c2c(-c3ccccc3)noc2C)c(OC)c1	0	?	0	0	0	-	-	-	-	-
CCCCOC(=O)c1ccc(NC(=O)c2cnc3ccc(C)cn3c2=O)cc1	-	-	0	-	-	-	-	-	-	-
O=C(NC1CCCc2ccccc21)c1ccc2c(c1)sc1nc(-c3ccccc3)cn12 (stereo not drawn)	-	-	0	-	-	-	-	-	-	-
COc1cc(C[C@@H](C)[C@@H](C)Cc2ccc(O)c(OC)c2)ccc1O	-	0	?	0	-	-	-	-	-	-
Cc1cccc(/C=C/c2onc(C)c2S(=O)(=O)N2CCC(C(=O)N3CCCCC3)CC2)c1	?	2.91µM	?	0	0	2.23µM	?	?	0	0
CCCCc1nc2ccccc2n1CC(=O)N(COCC)c1c(C)cccc1CC	-	-	0	-	-	-	-	-	-	-
COc1ccc(N(CC(=O)Nc2cc(C)ccc2C)S(=O)(=O)c2ccc(OC)c(OC)c2)cc1	-	-	0	-	-	-	-	-	-	-
CCn1c(=O)c(=O)n(CC)c2cc(N3CCCCC3)c(NC(=O)c3cccc(OC)c3)cc21	-	-	0	-	-	-	-	-	-	-
CCC(C)(C)C1CCc2nc3ccccc3c(C(=O)OC(C)C(=O)Nc3c(C)n(C)n(-c4ccccc4)c3=O)c2C1 (stereo not drawn)	0	4.11µM	0	0	0	2.23µM	25µM	?	0	?
COc1cc2nc(CN(CCC(C)C)Cc3nc4cc(OC)c(OC)cc4c(=O)[nH]3)[nH]c(=O)c2cc1OC	0	1.46µM	0	0	0	2.81µM	?	?	0	0
O=C1CCC[C@@H]2Cc3nc4cc5c(cc4cc3[C@@H]3CCN1[C@H]23)OCO5	-	-	0	0	-	-	-	-	-	?
CCCNC(=O)C[C@H]1CC[C@H]2[C@@H](COc3ccc(NC(=O)Nc4ccccc4)cc3C(=O)N2C)O1	-	-	0	-	-	-	-	-	-	-
COc1ccc(-n2nc(C(=O)N3CCN(c4cccc(C)c4)C(C)C3)c3c4ccccc4n(C)c3c2=O)cc1 (stereo not drawn)	-	-	0	-	-	-	-	-	-	-
O=C(COc1ccc([N+](=O)[O-])cc1)N1CCN(c2nnc(-c3ccccc3)c3ccccc23)CC1	0	0	0	0	0	-	-	-	-	-
CCn1cc(C(=O)Nc2ccc3c(c2)OCCO3)c2cc(OC)c(OC)cc2c1=O	-	5.8µM	0	0	-	7.06µM	?	?	?	?	ELG1 FLuc counter=0;FLuc enzyme=0
O=C(Nc1ccccc1)c1nc[nH]c1C(=O)NCCNC(=O)c1[nH]cnc1C(=O)Nc1ccccc1	-	2.31µM	0	0	-	4.99µM	4.45µM	0	?	15.8µM
Cc1ccc(C)c(N2CCN(C(=O)CCS(=O)(=O)c3ccc4c(c3)NC(=O)C(C)S4)CC2)c1 (stereo not drawn)	?	4.61µM	0	0	0	12.5µM	1.99µM	?	1.99µM	?
COCCn1c(SCC(=O)c2c(C)[nH]c3ccccc23)nc2cc(C(=O)NC(C)C)ccc2c1=O	-	-	0	-	-	-	-	-	-	-
